The values below come from ChEMBL document CHEMBL4513216, “Probing the Open Global Health Chemical Diversity Library for Multistage-Active Starting Points for Next-Generation Antimalarials” (ACS Infect Dis, 2020).

Among all 69,000 compounds or so, about 8,600 (12%) showed an effect of 50% or more. This excerpt belongs to a sample that is enriched for strong results.

For this experiment, the system named is Plasmodium berghei. In words: Screen against P. berghei liver stage (PbLuc), transformed with Luciferase, at 10uM. As to conditions: tested at 10 uM. Format: functional, HepG2.
Consider `O=C(c1ccc(Cl)o1)N1CCCC1c1nnc2n1CCCCC2` (centres undefined), for which the INHIBITION was 29.8%. As to `NC(=O)NC(=O)CCSc1ccccc1Cl`, the INHIBITION is listed as 55.9%. On to `O=C(O)c1ccc(S(=O)(=O)Nc2ccccc2F)c(F)c1`, for which the INHIBITION is listed as 14.8%. On to `COCC1CC2(CCN(Cc3ccoc3)CC2)CN1C(C)C` (centres undefined), for which the INHIBITION is -1.26%. For the compound `Cc1noc(CNC(=O)c2ccccc2-n2cc(CN)cn2)n1`, the INHIBITION is listed as 20.8%. For `Cc1nc(COC[C@@H]2CC[C@H]3[C@H](CCN3c3ncccn3)O2)cs1`, the INHIBITION was 46.6%. Then `O=C(c1ccc(-c2cccc3c2CCNC3)o1)N1CCOCC1`, with 39.1%; and `Cc1ccc(Oc2ncccc2C(=O)N(C)CCCN(C)C)cc1`, with 30.3%. As to `COc1ccc(C2CCCN2C(=O)c2cc(C(C)C)on2)cc1` (centres undefined), the INHIBITION turned out to be -75.1%. With `CS(=O)(=O)NCc1cc(=O)n2c(n1)CN(Cc1ccco1)CCC2`, the INHIBITION amounted to 52.3%. `O=C1COC2(COCCN(Cc3ccsc3)C2)CN1c1ccoc1` (centres undefined): the INHIBITION is listed as 12.4%.

For the compound `COCCN1C[C@@H]2CN(c3cnccn3)C[C@@H]2C1=O`, the INHIBITION is on record as 14%. Turning to `Cn1ccc(C(=O)NC2CCC23CCN(Cc2cnn(C)c2)CC3)c1` (centres undefined), the INHIBITION is reported as -28.7%. The result for `Cc1nc(O)ccc1C(=O)NCc1ncccc1F` reads 12.6%. The result for `COCCN1CCCC(C)(c2cc(O)[nH]n2)C1` (centres undefined) reads -3.02%; that for `CCn1cc2c(n1)CN(S(=O)(=O)c1cn(C)cn1)CC2COC` (centres undefined), -18.5%; that for `Cc1[nH]c(=O)[nH]c(=O)c1CN1CCCC(CCc2ccc(F)c(F)c2)C1` (centres undefined), 4.48%. Then `Cc1[nH]c2ccccc2c1-c1ccnc(N[C@H](CO)CC(C)C)n1`, with 56%. Turning to `O=C1C[C@H]2[C@@H](CCN2C(=O)c2cscn2)N1Cc1cccnc1`, the INHIBITION turned out to be 13.7%. On to `CC(=O)Nc1ncc(S(=O)(=O)Nc2cccc(F)c2)s1`, for which the INHIBITION came to -13%. The result for `COc1cc(N2CCC(c3nccn3CCCN(C)C)CC2)nc(N)n1` reads -10.9%. In the case of `CC(NC(=O)C1=NN(C)C(=O)CC1)c1cccc(Cl)c1` (centres undefined), the INHIBITION is 24.3%.

On to `CCc1n[nH]c(C2CN(C(=O)c3nc(C)n4ccccc34)CCO2)n1` (centres undefined), for which the INHIBITION is reported as 17.8%.

With `Cc1ccc(C(=O)NCCCN(C)S(C)(=O)=O)c(=O)[nH]1`, the INHIBITION was 40.4%.

For `CCOC(=O)C1(Cc2cccc(OC)c2)CCN(Cc2ccon2)CC1`, the INHIBITION is on record as 55.7%. The result for `CNC(=O)CN(C)c1nc(-c2ccncc2)nc2c1CCN(C(C)=O)C2` reads 31.8%; that for `CCn1ncc(CN2CCCC(C(=O)c3ccc(Cl)cc3)C2)c1C` (centres undefined), 18.5%; that for `CCC(O)CN1CCN(C(=O)c2ccn(C)c(=O)c2)CC1` (centres undefined), 13.3%. Then `COc1c(F)cc(-c2cn(CCn3c(C)cc(C)nc3=O)nn2)cc1Cl`, with -4.68%; and `O=C(c1ccnn1COc1ccc(Cl)cc1)N1CCSCC1`, with 33.4%; and `Cn1cc(CN2CCc3onc(COCC4CC4)c3C2)cn1`, with 5.96%. On to `c1ccc2sc(N3CCOC(Cn4cccn4)C3)nc2c1` (centres undefined), for which the INHIBITION is 26.3%.

As to `c1csc(CN2CCc3ncnc(C4CCOC4)c3CC2)c1` (centres undefined), the INHIBITION is given as 33%. The result for `CN(C)CCOCc1cncc2c1CCN(Cc1ccccn1)C2` reads -8.51%; that for `CC(C#N)CSc1ccccc1NCC(=O)NC1CCCCC1` (centres undefined), 54.4%.

`O=C(NCCCn1cccn1)c1nc2ccccc2[nH]1`: the INHIBITION stood at 15.7%. The result for `COc1ccccc1CNC(C)c1ccc2[nH]c(=O)[nH]c2c1` (centres undefined) reads 7.12%; that for `CCn1ccnc1C1CCN(Cc2cccc(Cl)c2)CC1`, 60.1%; that for `CCOc1ccccc1N1CCN(C(=O)c2cc[nH]n2)CC1`, 44.1%. Then `c1ccc(-c2nc(CNCC3CCCN3c3cccnn3)co2)cc1` (centres undefined), with -17.7%; and `CN(C)C(=O)N1CC[C@@H](c2ccc3ccccc3c2)[C@H](O)C1`, with 2.18%. Then `COc1ccc(CNC(=O)c2ccc(Br)cn2)cc1`, with 49%. In the case of `CC(C)N(CCNC(=O)c1n[nH]c2ccccc12)C(C)C`, the INHIBITION turned out to be 24.8%. Turning to `COc1cc(F)c(CN2CC[C@@](O)(C3CC3)[C@H](C)C2)cc1OC`, the INHIBITION is -39.2%. As for `O=C(NCc1nc(C2CC2)no1)N1CCOC(c2cccc(F)c2)C1` (centres undefined), the INHIBITION is on record as 53.6%. Regarding `NC(=O)c1cc(CC2CCCN(Cc3cnccn3)CC2)ncn1` (centres undefined), the INHIBITION is listed as -0.232%. For the compound `Cc1ccc(CNC(=O)CN(CCC(N)=O)c2ccc(F)cc2)cc1`, the INHIBITION turned out to be 16%. The result for `Cc1nnc(SCC(=O)N2C[C@@H]3CC[C@H]2CN(c2ncccn2)C3)[nH]1` reads 19.4%; that for `O=C(c1cocn1)N1C[C@@H]2CN(Cc3ccco3)CCO[C@@H]2C1`, 63%. With `Fc1ccccc1C1(CNC2CCOC3(CCOCC3)C2)CCCC1` (centres undefined), the INHIBITION came to 14.4%. Then `N#Cc1ccnc(N2CCC(NCCN3CCOCC3)CC2)c1`, with 66.5%; and `O=C(O)c1ccc2[nH]cc(CN3CCOCC3)c2c1`, with -9.76%.

Regarding `O=C1CCCN1Cc1ncn2c1CN(C(=O)Cc1cccs1)CCC2`, the INHIBITION came out at 32.2%.

Consider `O=S(=O)(NCC1COc2ccccc2C1)N1CCCC1` (centres undefined), for which the INHIBITION is -30%.
